Experiment [1] in a line: inhibitors of TNFa-induced NFkB p65 translocation, primary screen, imaging, HUVEC, MLSMR starter and 10KST1 sets (AID 438;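 active = inhibition above 20% together with a positive visual image hit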;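 also: compound added about 3h40 before a 20 min TNFalpha stimulation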;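 as to inhibition: signal is the nuclear over cytoplasmic p65 intensity ratio per well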). Particulars: HUVEC TNFa-induced p65 nuclear translocation; cell count: measured here: nuclei count (cytotoxicity indicator), at 2.08 µM; inhibition: at 2 µM, stronger effect = higher value, 0% TNFa-plus-vehicle, 100% no-TNFa wells.
A short description of experiment [2]: inhibitors of mutant huntingtin aggregation, primary screen, imaging, exon1htt(103Q)mCFP cells, high-content imaging (AID 483;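 active = visual image review flags a hit and inhibition of aggregation exceeds 20%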;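 also: compound exposure lasted 3 days before fixation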;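 as to nuclei count: percent of the per-plate median nuclei count of sample wells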). The note with it: exon1htt(103Q)mCFP cell line, aggregate imaging, at 2 µM; inhibition of aggregation: stronger effect = higher value; nuclei count: measured here: cell count, toxicity.
A short description of experiment [3]: inhibitors of E-selectin induction by TNFa, primary screen, imaging, HUVEC, immunofluorescence, MLSMR starter and 10KST1 sets (AID 487;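 active = visually confirmed hit in the image check and inhibition above 20%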;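 as to inhibition: signal is fraction of cell area covered by stained E-selectin grains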;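 as to nuclei count: 100% = median nuclei count of all wells on the same plate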). The note with it: HUVEC TNFalpha-induced E-selectin immunofluorescence imaging, at 2 µM; inhibition: stronger effect = higher value; nuclei count: measured here: cell number, toxicity.
Experiment [4] can be described thus: DUSP6 inhibitors restoring Erk phosphorylation by chemical complementation, primary imaging in DUSP6-transfected HeLa (AID 609;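 active = compounds giving at least 50% inhibition in the cell-based MKP-3 phosphatase rescue imaging test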;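 as to inhibition: phospho-Erk level distribution per well compared with pooled transfected vehicle control wells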). The note with it: HeLa MKP-3 transfected, phospho-Erk imaging KS statistic, at 10 µM, cells stimulated with TPA for 15 min.
Experiment [5] concerns the target Dual specificity protein phosphatase 6 (Homo sapiens) (UniProt Q16828). Described as above. Particulars: HeLa MKP-3 transfected, phospho-Erk imaging KS statistic; at 10 µM; stronger effect = higher value; cells stimulated with TPA for 15 min.
In experiment [6] the target is Voltage-gated potassium channel subunit beta-2 (Rattus norvegicus) (UniProt P62483). The experiment can be described thus: KvBeta enzyme negative modulators, primary screen, biochemical, NADPH fluorescence (AID 622;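 active = fluorescence slope higher than the sample average by over 3 SD, cut at about -0.22 in these data, passing the limit was not always enough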;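 also: slope of raw intensity against log time taken from 70 to 1610 s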). Particulars: recombinant KvBeta, 4-cyanobenzaldehyde reduction, at 10 µM, stronger effect = higher value.
Chain of Voltage-gated potassium channel subunit beta-2 (Rattus norvegicus) (P62483 whole entry, looked up): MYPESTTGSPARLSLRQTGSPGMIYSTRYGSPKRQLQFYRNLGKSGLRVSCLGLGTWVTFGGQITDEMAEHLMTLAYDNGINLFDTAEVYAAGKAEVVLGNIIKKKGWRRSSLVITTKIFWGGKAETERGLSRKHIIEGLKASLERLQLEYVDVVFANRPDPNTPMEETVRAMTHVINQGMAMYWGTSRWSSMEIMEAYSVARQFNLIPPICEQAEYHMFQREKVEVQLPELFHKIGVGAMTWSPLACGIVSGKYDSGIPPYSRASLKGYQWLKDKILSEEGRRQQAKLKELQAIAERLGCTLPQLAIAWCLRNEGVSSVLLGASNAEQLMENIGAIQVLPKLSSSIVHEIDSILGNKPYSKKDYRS
The target is the same in experiment [7]. The experiment is described as follows: KvBeta positive modulators, primary screen, biochemical, NADPH fluorescence (AID 623;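 active = NADPH fluorescence slope more negative than the mean of all samples by about 3 SD, 99.7% confidence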;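 also: fluorescence intensity change per second fitted from 20 to 320 s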). Particulars: Recombinant KvBeta, NADPH fluorescence decrease slope, 10 min; at 10 µM; stronger effect = lower value.
Experiment [8] has as its target Alpha-2C adrenergic receptor (Homo sapiens) (UniProt P18825). The experiment can be described thus: modulators of alpha2C/GIRK thallium flux, primary screen, cell-based, HEK293 alpha2C/GIRK1/2 (AID 624;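 active = fluorescence slope after compound addition differing from the mean of all screened samples at 99.7% confidence, in either direction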;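 also: slope of fluorescence ratio to pre-addition baseline per second over 15 to 24 s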). Particulars: thallium flux BTC fluorescence, at 10 µM, actives lie on both sides.
The nature of experiment [9]: inhibitors of larval lipid processing in zebrafish, primary screen, whole organism, PED6 fluorescence, gall bladder and intestine (AID 686;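 active = a full or partial loss of lipid-probe fluorescence in the fish gall bladder, intestine or both, judged by eye; inactive = no fluorescence loss, or compound toxic to the fish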;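 also: larvae 5 to 7 days old with five fish per well; signal comes from phospholipase A2 cleavage of quenched PED6 carried via bile; overnight exposure to compound and PED6 before scoring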). The note with it: Zebrafish larvae PED6 lipid processing, fluorescence scoring; screened at 20 µM (by protocol).
Experiment [10] can be described thus: inhibitors of Chlamydomonas gravitaxis, primary screen, whole organism, Chlamydomonas reinhardtii, WT vs cilia-less mutant, absorbance, 96-well (AID 463189).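 Also: 0% = wild type cc124 cells in DMSO and 100% = ciliumless bld1 mutant cells.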 Particulars: OD600 absorbance, 2 days, at 10 µM, stronger effect = higher value.
Experiment [11] can be described thus: inhibitors of Sendai virus-induced IRF3 signaling, primary screen, TLR/RLR signaling modifier project, cell-based, Sendai virus stimulus, luciferase, 10K MLSCN set (AID 602276;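 active = inhibition at or above 50% at 10 µM; inactive = inhibition below 50%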;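 also: firefly luciferase from ISG56 promoter only with Renilla not read in this screen; 0% = Sendai virus plus DMSO and 100% = medium plus DMSO without virus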). Particulars: HEK293 RL24 IRF3 luciferase reporter, at 10 µM, stronger effect = higher value. (In general: Reporter assays use an easily measured gene product as a stand-in for the process of interest.)

The nature of experiment [12]: inhibitors of poly I:C-induced TLR3 signaling, primary screen, cell-based, poly I:C stimulus, luciferase, 10K MLSCN set (AID 602277;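 active = inhibition of the reporter signal at or above 50%; inactive = inhibition below 50%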). Particulars: HEK293-TLR3 RL24 IRF3 luciferase reporter, at 10 µM, stronger effect = higher value.
[13] abbreviates: measured here: cell density z-score.
Where [14] appears, read: measured here: nuclear c-Myc green intensity z-score.
The mark [15] stands for this setting: measured here: nuclear pErk red intensity z-score, stronger effect = higher value.

Several values for one entry are separate records, joined by “and”; a condition that tells them apart may be missing. Equal values may be shown once. Activity calls are given as the source filed them.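 The calls were made as follows, unless noted: active = inhibition at or above 50% relative to wild type and mutant plate controls; inactive = inhibition below 50%.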

The inhibition is the relative decrease from the control value, in per cent.

Chain of Alpha-2C adrenergic receptor (Homo sapiens) (P18825 whole entry, looked up): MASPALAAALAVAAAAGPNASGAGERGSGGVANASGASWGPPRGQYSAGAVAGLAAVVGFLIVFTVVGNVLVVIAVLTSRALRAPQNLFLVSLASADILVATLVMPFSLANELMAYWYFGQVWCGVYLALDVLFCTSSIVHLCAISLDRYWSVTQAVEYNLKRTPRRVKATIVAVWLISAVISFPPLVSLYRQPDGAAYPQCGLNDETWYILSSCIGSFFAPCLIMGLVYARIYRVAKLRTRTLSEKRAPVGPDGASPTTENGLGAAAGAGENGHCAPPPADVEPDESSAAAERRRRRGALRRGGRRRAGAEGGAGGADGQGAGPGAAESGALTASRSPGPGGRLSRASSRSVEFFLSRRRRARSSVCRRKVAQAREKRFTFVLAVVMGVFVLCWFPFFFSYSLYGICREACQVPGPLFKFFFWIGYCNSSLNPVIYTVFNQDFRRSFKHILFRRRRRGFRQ
Chain of Dual specificity protein phosphatase 6 (Homo sapiens) (Q16828 whole entry, looked up): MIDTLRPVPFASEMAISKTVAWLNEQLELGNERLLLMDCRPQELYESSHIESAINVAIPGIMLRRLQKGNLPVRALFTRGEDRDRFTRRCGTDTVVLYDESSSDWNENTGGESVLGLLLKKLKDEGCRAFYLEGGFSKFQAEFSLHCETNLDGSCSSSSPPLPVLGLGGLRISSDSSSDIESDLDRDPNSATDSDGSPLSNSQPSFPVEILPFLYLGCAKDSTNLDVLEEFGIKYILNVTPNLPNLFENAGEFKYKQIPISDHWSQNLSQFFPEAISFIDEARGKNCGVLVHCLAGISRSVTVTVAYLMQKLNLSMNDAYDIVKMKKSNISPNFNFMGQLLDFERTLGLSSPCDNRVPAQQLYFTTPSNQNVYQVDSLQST

In the case of `CC(C)(C)NCC(O)COc1cccc2c1C[C@H](O)[C@H](O)C2` (stereo not given in full), the cell count in [1] came out at 666. The inhibition in experiment [1] is 3.8% (inactive); in experiment [3] it was -100% (inactive); in experiment [5], -0.828% (inactive); in experiment [10] it was 18.1% (inactive); in [11] it was 9.2% (inactive); in experiment [12], 32.8% (inactive). The inhibition of aggregation in [2] is -15.5% (inactive). Besides, the nuclei count in [2] worked out at 101%; in [3], 118%. Also, the figures for the z-score in experiment [4] (setting [13]), in experiment [4] (setting [14]) and in experiment [4] (setting [15]) were 0.108, 0.144 and 1.49, respectively. For the same molecule, the fluorescence slope in [6] is -0.441 (inactive). Besides, the NADPH fluorescence slope in experiment [7] was -2.9e-05 (inactive). For the same molecule, the slope in experiment [8] is 0.00396 (inactive). Besides, in experiment [9], the result was inactive.

For `C[C@]12CCC(=O)C=C1CC[C@@H]1[C@@H]2CC[C@@]2(C)[C@H]1CC[C@]2(O)C(=O)CO`, in [1], the cell count was 695. In addition, the inhibition in experiment [1] was 0.6% (inactive); in [3], -97.9% (inactive); in experiment [5] it was 8% (inactive); in [10] it was -0.27% (inactive) and -16.6% (inactive); in experiment [11], 5.65% (inactive); in experiment [12], 35.1% (inactive). Moreover, the inhibition of aggregation in experiment [2] is 27.5% (inactive). Further, the nuclei count in experiment [2] was determined as 102%; in [3] it was 125%. Also, the z-score was 0.881 in experiment [4] (setting [13]), 0.613 in [4] (setting [14]) and -1.07 in [4] (setting [15]). In [6], the fluorescence slope was -0.52 (inactive). Further, the NADPH fluorescence slope in experiment [7] was -6.8e-05 (inactive). The slope in experiment [8] is 0.00434 (inactive). Further, in experiment [9], the molecule was classed as inactive.

Take `Cn1c(=O)c2c3c(sc2n2c(SCc4ccccc4)nnc12)CCCC3`: in experiment [1], the cell count is 550. The inhibition is -5.3% (inactive) in [1]; -44% (inactive) in [3]; 4.37% (inactive) in [5]; 32.4% (inactive) in [10]; -3.8% (inactive) in [11]; 97.9% (active) in [12]. Besides, the inhibition of aggregation in experiment [2] was 1.8% (inactive). Moreover, the nuclei count was determined as 103% in [2] and 99.3% in [3]. Besides, the z-score in experiment [4] (setting [13]) was -0.0166; in experiment [4] (setting [14]), -0.0898; in experiment [4] (setting [15]) it was -0.287. The fluorescence slope in experiment [6] is -0.371 (inactive). For the same molecule, the NADPH fluorescence slope in experiment [7] is -1.7e-05 (inactive). The slope in experiment [8] is 0.00552 (inactive). For the same molecule, the call in experiment [9] was inactive.

As to `Cc1cc(C)n(-c2nnc(C)n2/N=C/c2ccccc2F)n1`, the cell count in experiment [1] is 592. For the same molecule, the inhibition in [1] is -10% (inactive); in [3], -75.7% (inactive); in experiment [5] it was 9.82% (inactive); in experiment [10], 5.75% (inactive); in experiment [11], 13.6% (inactive); in experiment [12], 22% (inactive). Also, in experiment [2], the inhibition of aggregation was -14.2% (inactive). In addition, the nuclei count in experiment [2] was 107%; in [3], 153%. Further, the values for the z-score in experiment [4] (setting [13]), in [4] (setting [14]) and in experiment [4] (setting [15]) were 0.554, 1.09 and -0.737, respectively. In [6], the fluorescence slope is -0.53 (inactive). For the same molecule, the NADPH fluorescence slope in [7] was -4.2e-05 (inactive). The slope in [8] is 0.00446 (inactive). Further, the outcome in [9] was inactive.

Consider `Nc1nc(F)nc2c1ncn2[C@@H]1O[C@H](CO)[C@@H](O)[C@@H]1O`, for which the cell count in experiment [1] worked out at 526. Further, the inhibition in experiment [1] was -6.8% (inactive); in experiment [3], 5.4% (inactive); in [5] it was -2.46% (inactive); in experiment [10] it was -8.17% (inactive); in [11], 2.74% (inactive); in experiment [12] it was 23.7% (inactive). For the same molecule, the inhibition of aggregation in experiment [2] was -1.5% (inactive). For the same molecule, the values for the nuclei count in [2] and in experiment [3] were 103% and 106%, respectively. Besides, the z-score in experiment [4] (setting [13]) was -1.32; in experiment [4] (setting [14]) it was 0.314; in experiment [4] (setting [15]), 0.132. Moreover, the fluorescence slope in experiment [6] is -0.491 (inactive). In addition, the NADPH fluorescence slope in experiment [7] is -3.9e-05 (inactive). In addition, the slope in experiment [8] is 0.00434 (inactive). The molecule was classed as inactive in [9].

With `N#C/C(=C\c1ccc(O)c(O)c1)C(=O)NCCCc1ccccc1`, in experiment [1], the cell count turned out to be 629. The inhibition in experiment [1] is 3.7% (inactive); in experiment [3], -94.6% (inactive); in experiment [5], 16.8% (inactive); in experiment [10] it was 2.27% (inactive) and -1.78% (inactive); in experiment [11] it was -14.9% (inactive); in experiment [12], -17.2% (inactive). Also, the inhibition of aggregation in experiment [2] was -14.6% (inactive). For the same molecule, the nuclei count stood at 98.2% in experiment [2] and 131% in [3]. The z-score was 1.89 in experiment [4] (setting [13]), 0.253 in [4] (setting [14]) and -0.466 in experiment [4] (setting [15]). Further, the fluorescence slope in [6] was -0.49 (inactive). For the same molecule, in [7], the NADPH fluorescence slope is -5.4e-05 (inactive). Besides, the slope in experiment [8] is 0.00485 (inactive). Further, the molecule was classed as inactive in experiment [9].

`COC(=O)CN(c1nc(C)c(Cl)c(OC)n1)S(=O)(=O)c1ccc(C)cc1`: in experiment [1], the cell count is 706. The inhibition in experiment [1] is -4.1% (inactive); in experiment [3] it was -48.3% (inactive); in [5], -11% (inactive); in [10], 5.7% (inactive); in experiment [11], 13.8% (inactive); in experiment [12], 18.7% (inactive). In addition, in experiment [2], the inhibition of aggregation is 2.4% (inactive). In addition, the nuclei count in [2] turned out to be 98.1%; in experiment [3] it was 148%. Further, the z-score was -0.882 in experiment [4] (setting [13]), 0.458 in experiment [4] (setting [14]) and 1.21 in [4] (setting [15]). Besides, the fluorescence slope in experiment [6] is -0.373 (inactive). In experiment [7], the NADPH fluorescence slope was -4.1e-05 (inactive). Further, the slope in [8] is 0.00465 (inactive). For the same molecule, the molecule was classed as inactive in experiment [9].

`CC(=O)Nc1ccccc1O`: the cell count in [1] stood at 675. Further, the inhibition in experiment [1] was 0.8% (inactive); in experiment [3] it was -84.6% (inactive); in experiment [5], 7.39% (inactive); in [10], -2.47% (inactive); in [11], 13.6% (inactive); in experiment [12], 37.8% (inactive). Also, the inhibition of aggregation in [2] was 14.1% (inactive). Besides, the nuclei count in [2] was found to be 106%; in [3], 121%. Further, the z-score was -0.0756 in experiment [4] (setting [13]), 0.873 in experiment [4] (setting [14]) and -0.0939 in experiment [4] (setting [15]). Further, in experiment [6], the fluorescence slope is -0.439 (inactive). The NADPH fluorescence slope in [7] was -5.7e-05 (inactive). For the same molecule, the slope in [8] was 0.00449 (inactive). Further, in experiment [9], the molecule was called inactive.

For `O=C(O)CCN(CCC(=O)O)c1nnc(SCc2ccccc2)s1`, the cell count in experiment [1] was 428. In addition, the inhibition in [1] is 4% (inactive); in experiment [3], -187% (inactive); in experiment [5] it was -3.98% (inactive); in experiment [10], -1.99% (inactive); in experiment [11] it was 18.7% (inactive); in experiment [12], 25.8% (inactive). The inhibition of aggregation in experiment [2] was -9.5% (inactive). Also, the nuclei count in experiment [2] turned out to be 108%; in experiment [3] it was 136%. In addition, the z-score in experiment [4] (setting [13]) was 0.906; in [4] (setting [14]), -0.398; in experiment [4] (setting [15]), -0.408. Further, in [6], the fluorescence slope was -0.393 (inactive). Also, the NADPH fluorescence slope in [7] was -6e-05 (inactive). Besides, the slope in [8] is 0.0059 (inactive). For the same molecule, the call in [9] was inactive.

Regarding `CCCCOc1ccc(C(=O)CCN2CCCCC2)cc1`, the cell count in experiment [1] is 591. Further, the inhibition in experiment [1] is -10.4% (inactive); in experiment [3], -91.6% (inactive); in experiment [5] it was 7.39% (inactive); in experiment [10], 61.3% (active); in experiment [11] it was 4.68% (inactive); in experiment [12], 21.9% (inactive). Further, the inhibition of aggregation in experiment [2] is 4.2% (inactive). Moreover, the nuclei count in experiment [2] came to 92.4%; in experiment [3], 114%. Further, the z-score in [4] (setting [13]) is 0.144; in experiment [4] (setting [14]) it was -0.213; in experiment [4] (setting [15]) it was -1.06. For the same molecule, in experiment [6], the fluorescence slope was -0.421 (inactive). The NADPH fluorescence slope in experiment [7] is -5.1e-05 (inactive). Further, the slope in [8] is 0.00405 (inactive). The molecule was classed as inactive in [9].

The record behind these values is PubChem BioAssay.
